# Experiments:
# Assay in all cases: PBM binding z-score (relative to random genomic background probes); higher = stronger binding; sequences stand for … in GC…GCGATTGACAGCGTAGAATGAAGG
# [1] = system: FXR:RXRa (NR concentration 270 nM, RXRa partner concentration 90 nM)
# Outline: (§1)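 Custom Agilent 4×180K protein-binding microarrays carried double-stranded probes. Their 34-nt variable regions held direct-repeat seeds, single-nucleotide variants, half-site ablations and random human genomic background sequences. Arrays were incubated 1 h with ligand-free nuclear receptor dimers in PBS pH 7.4, 2% milk, 0.02% Triton X-100, 1 mM DTT, 0.2 mg/mL BSA and 0.4 mg/ml salmon testes DNA. Antibodies against each partner (one per run) detected binding, and scanned fluorescence was regression-normalized. Binding z-scores use random background probes as reference.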
# [2] = system: LXRa:RXRa (NR concentration 270 nM, RXRa partner concentration 90 nM)
# Outline: as §1
# [3] = system: LXRa homodimer (NR concentration 270 nM)
# Outline: as §1
# [4] = system: LXRb:RXRa (NR concentration 270 nM, RXRa partner concentration 90 nM)
# Outline: as §1
# [5] = system: LXRb homodimer (NR concentration 270 nM)
# Outline: as §1
# [6] = system: PPARa:RXRa (NR concentration 270 nM, RXRa partner concentration 90 nM)
# Outline: as §1
# [7] = system: PPARg:RXRa (NR concentration 180 nM, RXRa partner concentration 90 nM)
# Outline: as §1
# [8] = system: PPARg:RXRa 270nM:90nM, anti-RXR (NR concentration 270 nM, RXRa partner concentration 90 nM)
# Outline: as §1
# [9] = system: PPARg:RXRa 30nM:10nM, anti-RXR (NR concentration 30 nM, RXRa partner concentration 10 nM)
# Outline: as §1
# [10] = system: PPARg:RXRa 90nM:30nM, anti-RXR (NR concentration 90 nM, RXRa partner concentration 30 nM)
# Outline: as §1
# [11] = system: PPARg:RXRa DBDmut IVT, anti-RXR (DBD mutation: RXRa K156A/R161A, NR concentration 270 nM, RXRa partner concentration 90 nM)
# Outline: as §1
# [12] = system: PPARg:RXRa IVT, anti-PPARg (NR concentration 270 nM, RXRa partner concentration 90 nM)
# Outline: as §1
# [13] = system: PPARg DBDmut:RXRa IVT, anti-PPARg (DBD mutation: PPARg1 K132A/R137A, NR concentration 270 nM, RXRa partner concentration 90 nM)
# Outline: as §1
# [14] = system: PPARg DBDmut IVT, anti-PPARg (DBD mutation: PPARg1 K132A/R137A, NR concentration 270 nM)
# Outline: as §1
# [15] = system: PPARg homodimer (NR concentration 180 nM)
# Outline: as §1
# [16] = system: PXR:RXRa (NR concentration 270 nM, RXRa partner concentration 90 nM)
# Outline: as §1
# [17] = system: PXR homodimer (NR concentration 270 nM)
# Outline: as §1
# [18] = system: RARa:RXR (NR concentration 270 nM, RXRa partner concentration 90 nM)
# Outline: as §1
# [19] = system: RARa homodimer (NR concentration 270 nM)
# Outline: as §1
# [20] = system: RARb:RXRa (NR concentration 270 nM, RXRa partner concentration 90 nM)
# Outline: as §1
Sequence,PBM binding z-score [1],PBM binding z-score [2],PBM binding z-score [3],PBM binding z-score [4],PBM binding z-score [5],PBM binding z-score [6],PBM binding z-score [7],PBM binding z-score [8],PBM binding z-score [9],PBM binding z-score [10],PBM binding z-score [11],PBM binding z-score [12],PBM binding z-score [13],PBM binding z-score [14],PBM binding z-score [15],PBM binding z-score [16],PBM binding z-score [17],PBM binding z-score [18],PBM binding z-score [19],PBM binding z-score [20]
CCTACTGGGCCAATAAGGTCATTGATGCCGATAA,2.84,2.93,1.06,3.03,-0.277,4.04,2.89,3.1,0.789,2.38,3.88,4.4,-0.359,-0.0114,1.04,3.77,3.17,3.56,0.431,3.17
CCTACTGGGCCACGAAAGGTCCTTGATTCAGTGA,-0.183,-0.157,-0.498,-0.372,-0.947,1.21,1.24,1.23,-0.391,0.635,5.26,4.89,-0.745,-0.678,-0.351,-0.149,-0.492,0.131,-0.655,0.686
AGCGAAAGGTCGAAGGTGAGTATACCCACCCGAA,4.1,3.39,-0.15,2.68,-0.267,4.61,4.72,5.09,2.12,4.25,0.0438,2.06,0.39,-0.438,1.16,2.97,-0.17,4.28,0.406,3.6
CCTCGGAGGTCAGAAGGTCAGAGCTGTCCGCTTT,5.84,4.89,1.19,3.83,0.259,4.92,3.38,5.24,1.27,3.92,2.53,3.5,-1.11,-1.86,5.71,4.71,0.603,6.73,0.835,5.16
ATCGAAAGGTCGCAGGTGAGTATACCCACCCGAA,4.98,3.65,0.17,2.74,0.436,5.01,4.34,4.73,1.5,3.31,0.692,2.78,1.46,0.551,1.95,2.89,0.199,3.82,0.721,4.09
CCTAGTTGGTCAAGCTCACACACGCTATAGGTAC,0.0686,0.299,0.418,0.309,0.719,0.0262,0.838,0.282,0.0303,0.00108,1.68,1.17,0.0557,0.393,0.772,0.179,0.39,0.432,1.68,1.14
TCTCGGAGGACACGAAAGGTCAGTGCTCGACATC,2.42,3.37,3.24,2.99,-0.000616,2.99,0.746,2.29,2.43,2.19,1.47,1.67,-0.413,-0.365,3.45,3.79,0.68,4.07,1.12,4.13
CAACCTAGGTCACCGGAAGGTCAAAGTCCGCATG,7.05,6.32,5.53,5.93,1.49,5.6,6.23,6.31,3.11,5.38,4.96,5.75,0.0174,0.904,8.27,6.29,2.96,7.58,5.02,5.39
ACTAGTTGGTCAGCTGAGGTCACACACAATTCGG,4.25,3.46,1.96,3.8,0.66,3.89,1.97,2.31,0.854,1.58,1.96,3.06,0.93,1.21,2.63,5.47,2.09,4.69,2.64,3.79
TCTCGGAGGACACGAAACGTCAGAGCTCGACATC,0.138,-0.218,-0.617,-0.347,-0.872,-0.13,0.395,0.915,2.04,1.4,1.4,0.0714,-0.35,-0.247,-0.276,-0.408,-0.586,-0.175,-0.713,1.25
CCTTACGGGTCACTCCAGGTTCTAGCATCGGAGT,4.8,4.87,0.141,2.7,-0.137,4.28,2.96,3.49,0.999,2.15,2.92,3.24,0.0574,-0.343,1.37,3.13,-0.323,3.39,0.55,3.63
CCTTCTGGGCCATTCAGAGGTCATTGATCATATG,2.86,4.26,6.84,3.99,0.742,4.02,1.85,2.79,0.927,2.05,4.48,3.89,-0.117,0.751,2.03,4.77,2.46,4.25,0.112,3.25
TCTCGGAGGACACGAAGGTCAGCGCTTTCCAGAG,1.84,1.77,0.379,1.68,-0.754,2.31,0.453,2.02,2.12,1.93,1.48,1.41,-0.389,-0.884,2.23,2.49,0.985,3.06,0.313,3.95
GATACAGGGTGAAGGCCAGAGTACGCGTATTGAT,-0.425,-0.357,-0.615,-0.42,-0.925,1.08,1.41,1.72,0.138,0.958,0.737,1.34,-0.37,-0.0968,-0.218,-0.324,-0.0784,-0.132,-0.36,0.882
